Key:
Assay in all cases: DAPPL (digital affinity profiling via proximity ligation, sequencing); 10 mM Tris-HCl pH 7.5, 50 mM NaCl, 1 mM DTT, 4% glycerol, room temperature, 30 min; GST-TFs on glutathione beads, 16-mer random dsDNA library, 0.1% formaldehyde crosslink after washing; high values mean tight binding
FEV = target: T1, FEV (Homo sapiens, UniProt Q99581 1-238); conditions: protein: recombinant; tags: N-terminal GST; dsDNA, one strand shown
T1 sequence: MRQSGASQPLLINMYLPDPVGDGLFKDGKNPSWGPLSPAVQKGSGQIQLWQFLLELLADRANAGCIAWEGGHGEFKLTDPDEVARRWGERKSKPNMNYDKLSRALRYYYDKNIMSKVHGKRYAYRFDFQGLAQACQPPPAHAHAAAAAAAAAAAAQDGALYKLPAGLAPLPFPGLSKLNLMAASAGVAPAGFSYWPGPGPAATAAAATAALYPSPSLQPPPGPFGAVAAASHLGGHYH
Summary of the method: (§1)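 Beads coated with glutathione captured GST-fused human transcription factors that had been expressed in yeast, and the factors were then given DNA barcodes and pooled with a tag-only sample. The pools were incubated with 200 nmole of a random double-stranded 16-mer DNA library in Tris/NaCl/DTT/glycerol buffer for 30 min at room temperature, washed, crosslinked with 0.1% formaldehyde and proximity-ligated with BsaI/T4 ligase at 37 °C for 1 h. PCR amplification and Illumina NextSeq500 sequencing came last. Binding signal is each hexamer's read frequency for a factor divided by its frequency for the tag-only sample.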

ETV5 = ETV5 (Homo sapiens, UniProt P41161 1-510); conditions: protein: recombinant; tags: N-terminal GST; dsDNA, one strand shown
Summary of the method: as §1

HSF1 = HSF1 (Homo sapiens, UniProt Q00613 1-529); conditions: protein: recombinant; tags: N-terminal GST; chain copies: 3; dsDNA, one strand shown
Summary of the method: as §1

SPIC = target: T2, SPIC (Homo sapiens, UniProt Q8N5J4 1-248); conditions: protein: recombinant; tags: N-terminal GST; dsDNA, one strand shown
T2 sequence: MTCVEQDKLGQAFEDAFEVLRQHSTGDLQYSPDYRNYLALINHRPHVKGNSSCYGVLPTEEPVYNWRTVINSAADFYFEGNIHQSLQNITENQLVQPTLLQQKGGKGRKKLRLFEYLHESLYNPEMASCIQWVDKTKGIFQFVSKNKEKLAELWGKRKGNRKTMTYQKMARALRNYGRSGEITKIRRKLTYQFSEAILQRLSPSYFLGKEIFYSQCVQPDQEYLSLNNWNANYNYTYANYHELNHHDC
Summary of the method: as §1

ELF4 = ELF4 (Homo sapiens, UniProt Q99607 1-663); conditions: protein: recombinant; tags: N-terminal GST; dsDNA, one strand shown
Summary of the method: as §1

ELK4 = target: T3, ELK4 (Homo sapiens, UniProt P28324-2 1-405); conditions: protein: recombinant; tags: N-terminal GST; dsDNA, one strand shown
T3 sequence: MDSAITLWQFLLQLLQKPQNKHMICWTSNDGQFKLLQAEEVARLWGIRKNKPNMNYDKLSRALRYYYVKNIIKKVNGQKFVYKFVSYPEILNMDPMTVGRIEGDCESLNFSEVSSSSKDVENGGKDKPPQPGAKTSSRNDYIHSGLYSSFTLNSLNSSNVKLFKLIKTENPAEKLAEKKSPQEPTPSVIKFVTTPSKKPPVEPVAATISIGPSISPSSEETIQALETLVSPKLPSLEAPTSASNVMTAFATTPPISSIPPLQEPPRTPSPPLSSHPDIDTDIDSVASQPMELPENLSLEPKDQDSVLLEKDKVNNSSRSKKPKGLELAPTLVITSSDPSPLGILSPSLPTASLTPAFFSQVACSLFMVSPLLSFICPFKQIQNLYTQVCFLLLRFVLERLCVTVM
Summary of the method: as §1

ETV2 = target: T4, ETV2 (Homo sapiens, UniProt O00321 1-342); conditions: protein: recombinant; tags: N-terminal GST; dsDNA, one strand shown
T4 sequence: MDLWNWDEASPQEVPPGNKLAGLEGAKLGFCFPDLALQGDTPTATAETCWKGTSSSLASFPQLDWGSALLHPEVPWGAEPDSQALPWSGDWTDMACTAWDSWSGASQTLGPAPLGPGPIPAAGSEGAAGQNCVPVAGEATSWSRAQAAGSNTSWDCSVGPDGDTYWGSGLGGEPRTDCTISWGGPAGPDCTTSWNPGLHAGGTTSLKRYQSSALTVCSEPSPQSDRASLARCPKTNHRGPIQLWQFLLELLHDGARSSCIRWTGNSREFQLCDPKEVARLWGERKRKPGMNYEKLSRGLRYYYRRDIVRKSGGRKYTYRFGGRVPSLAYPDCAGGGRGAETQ
Summary of the method: as §1

ELF3 = target: T5, ELF3 (Homo sapiens, UniProt P78545 1-371); conditions: protein: recombinant; tags: N-terminal GST; dsDNA, one strand shown
T5 sequence: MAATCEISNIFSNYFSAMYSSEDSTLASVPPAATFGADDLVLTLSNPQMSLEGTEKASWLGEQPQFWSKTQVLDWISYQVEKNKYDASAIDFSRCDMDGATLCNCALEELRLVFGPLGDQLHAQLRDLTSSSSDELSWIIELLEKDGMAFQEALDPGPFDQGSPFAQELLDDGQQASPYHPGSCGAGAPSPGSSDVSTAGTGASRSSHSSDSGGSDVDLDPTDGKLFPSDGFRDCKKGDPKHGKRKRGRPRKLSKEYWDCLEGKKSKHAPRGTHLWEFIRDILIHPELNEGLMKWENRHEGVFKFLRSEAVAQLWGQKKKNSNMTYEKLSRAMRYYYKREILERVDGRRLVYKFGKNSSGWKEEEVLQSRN
Summary of the method: as §1

CRX = CRX (Homo sapiens, UniProt O43186 1-299); conditions: protein: recombinant; tags: N-terminal GST; dsDNA, one strand shown
Summary of the method: as §1

ETV1 = ETV1 (Homo sapiens, UniProt P50549 1-477); conditions: protein: recombinant; tags: N-terminal GST; dsDNA, one strand shown
Summary of the method: as §1

ERF = target: T6, ERF (Homo sapiens, UniProt P50548 1-548); conditions: protein: recombinant; tags: N-terminal GST; dsDNA, one strand shown
T6 sequence: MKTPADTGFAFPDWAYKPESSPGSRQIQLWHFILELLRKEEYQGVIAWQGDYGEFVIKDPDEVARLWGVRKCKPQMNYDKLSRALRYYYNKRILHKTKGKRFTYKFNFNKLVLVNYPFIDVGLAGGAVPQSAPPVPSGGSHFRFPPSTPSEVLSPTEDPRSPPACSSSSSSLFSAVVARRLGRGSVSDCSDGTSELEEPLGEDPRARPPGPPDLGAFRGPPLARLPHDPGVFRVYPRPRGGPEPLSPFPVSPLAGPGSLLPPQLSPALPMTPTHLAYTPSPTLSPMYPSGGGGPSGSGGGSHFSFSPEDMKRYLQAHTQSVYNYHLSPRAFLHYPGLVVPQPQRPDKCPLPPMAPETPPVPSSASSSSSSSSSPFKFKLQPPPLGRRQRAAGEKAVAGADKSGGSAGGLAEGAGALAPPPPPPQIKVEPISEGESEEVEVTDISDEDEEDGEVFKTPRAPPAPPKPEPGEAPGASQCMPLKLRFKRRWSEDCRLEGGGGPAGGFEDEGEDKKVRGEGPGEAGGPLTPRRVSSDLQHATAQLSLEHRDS
Summary of the method: as §1

ETV3L = target: T7, ETV3L (Homo sapiens, UniProt Q6ZN32 1-361); conditions: protein: recombinant; tags: N-terminal GST; dsDNA, one strand shown
T7 sequence: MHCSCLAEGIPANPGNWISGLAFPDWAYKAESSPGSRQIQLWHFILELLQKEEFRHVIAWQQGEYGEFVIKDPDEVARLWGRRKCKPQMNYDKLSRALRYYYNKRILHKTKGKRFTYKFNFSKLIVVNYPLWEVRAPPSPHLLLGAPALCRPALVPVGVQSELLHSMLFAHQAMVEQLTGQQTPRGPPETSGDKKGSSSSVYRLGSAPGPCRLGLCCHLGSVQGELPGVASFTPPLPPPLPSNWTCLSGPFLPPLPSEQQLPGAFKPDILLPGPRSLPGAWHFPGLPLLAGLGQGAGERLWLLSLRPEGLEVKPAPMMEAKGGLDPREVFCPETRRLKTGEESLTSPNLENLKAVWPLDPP
Summary of the method: as §1

ETS2 = target: T8, ETS2 (Homo sapiens, UniProt P15036 1-469); conditions: protein: recombinant; tags: N-terminal GST; dsDNA, one strand shown
T8 sequence: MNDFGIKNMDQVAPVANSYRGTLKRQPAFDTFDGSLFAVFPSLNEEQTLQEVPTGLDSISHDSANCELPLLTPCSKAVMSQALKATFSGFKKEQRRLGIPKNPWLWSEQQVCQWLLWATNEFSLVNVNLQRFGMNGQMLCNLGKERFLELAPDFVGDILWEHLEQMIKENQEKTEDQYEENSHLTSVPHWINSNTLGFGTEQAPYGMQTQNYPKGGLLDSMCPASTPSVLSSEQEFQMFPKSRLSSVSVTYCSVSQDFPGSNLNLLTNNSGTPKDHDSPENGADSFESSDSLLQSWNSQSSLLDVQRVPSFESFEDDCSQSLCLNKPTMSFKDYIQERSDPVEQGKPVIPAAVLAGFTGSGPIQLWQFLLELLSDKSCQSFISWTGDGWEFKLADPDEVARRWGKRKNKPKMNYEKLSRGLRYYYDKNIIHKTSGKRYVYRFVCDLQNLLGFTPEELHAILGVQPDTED
Summary of the method: as §1

SPDEF = target: T9, SPDEF (Homo sapiens, UniProt O95238 1-335); conditions: protein: recombinant; tags: N-terminal GST; dsDNA, one strand shown
T9 sequence: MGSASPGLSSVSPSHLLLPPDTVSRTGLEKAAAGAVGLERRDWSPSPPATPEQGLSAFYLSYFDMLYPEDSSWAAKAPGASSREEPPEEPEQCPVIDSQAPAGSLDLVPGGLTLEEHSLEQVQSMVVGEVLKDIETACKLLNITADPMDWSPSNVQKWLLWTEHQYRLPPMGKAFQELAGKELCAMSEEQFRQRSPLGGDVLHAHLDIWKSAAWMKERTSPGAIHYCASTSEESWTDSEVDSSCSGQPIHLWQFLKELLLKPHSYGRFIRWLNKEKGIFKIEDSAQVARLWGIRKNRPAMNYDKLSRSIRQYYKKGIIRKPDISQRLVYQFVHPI
Summary of the method: as §1

ETV7 = target: T10, ETV7 (Homo sapiens, UniProt Q9Y603 1-341); conditions: protein: recombinant; tags: N-terminal GST; dsDNA, one strand shown
T10 sequence: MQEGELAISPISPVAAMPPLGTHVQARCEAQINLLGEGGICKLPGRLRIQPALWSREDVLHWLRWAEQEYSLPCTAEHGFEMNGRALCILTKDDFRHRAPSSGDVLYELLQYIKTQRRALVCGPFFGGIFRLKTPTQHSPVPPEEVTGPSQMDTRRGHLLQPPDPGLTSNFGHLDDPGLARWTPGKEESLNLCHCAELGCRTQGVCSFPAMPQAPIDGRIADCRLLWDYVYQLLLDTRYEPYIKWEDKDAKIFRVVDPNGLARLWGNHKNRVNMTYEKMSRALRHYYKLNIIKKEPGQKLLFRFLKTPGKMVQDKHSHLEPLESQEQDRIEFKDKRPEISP
Summary of the method: as §1

ELF5 = target: T11, ELF5 (Homo sapiens, UniProt Q9UKW6-2 1-255); conditions: protein: recombinant; tags: N-terminal GST; dsDNA, one strand shown
T11 sequence: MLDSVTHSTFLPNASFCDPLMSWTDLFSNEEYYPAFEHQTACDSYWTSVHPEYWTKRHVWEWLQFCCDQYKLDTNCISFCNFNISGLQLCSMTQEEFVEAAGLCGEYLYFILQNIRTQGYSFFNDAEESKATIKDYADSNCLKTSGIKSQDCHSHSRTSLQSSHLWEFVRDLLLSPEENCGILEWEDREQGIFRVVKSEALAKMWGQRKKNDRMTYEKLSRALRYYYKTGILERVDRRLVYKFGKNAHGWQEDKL
Summary of the method: as §1

ETV3 = target: T12, ETV3 (Homo sapiens, UniProt P41162-2 1-143); conditions: protein: recombinant; tags: N-terminal GST; dsDNA, one strand shown
T12 sequence: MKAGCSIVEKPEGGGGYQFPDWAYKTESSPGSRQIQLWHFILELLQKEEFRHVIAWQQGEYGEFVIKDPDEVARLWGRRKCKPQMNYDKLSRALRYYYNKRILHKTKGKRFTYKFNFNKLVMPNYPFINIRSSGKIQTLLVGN
Summary of the method: as §1

ETV6 = ETV6 (Homo sapiens, UniProt P41212 1-452); conditions: protein: recombinant; tags: N-terminal GST; dsDNA, one strand shown
Summary of the method: as §1

Chain of CRX (O43186 whole entry): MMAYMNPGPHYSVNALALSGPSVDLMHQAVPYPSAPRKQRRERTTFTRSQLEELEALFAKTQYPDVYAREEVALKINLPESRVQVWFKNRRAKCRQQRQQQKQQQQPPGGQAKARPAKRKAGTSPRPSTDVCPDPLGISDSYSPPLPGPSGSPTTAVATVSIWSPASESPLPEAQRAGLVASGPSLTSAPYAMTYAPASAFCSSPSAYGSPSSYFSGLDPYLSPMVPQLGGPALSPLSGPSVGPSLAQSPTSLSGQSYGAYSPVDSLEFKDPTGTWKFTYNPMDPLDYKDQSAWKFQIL
Chain of ETV5 (P41161 whole entry): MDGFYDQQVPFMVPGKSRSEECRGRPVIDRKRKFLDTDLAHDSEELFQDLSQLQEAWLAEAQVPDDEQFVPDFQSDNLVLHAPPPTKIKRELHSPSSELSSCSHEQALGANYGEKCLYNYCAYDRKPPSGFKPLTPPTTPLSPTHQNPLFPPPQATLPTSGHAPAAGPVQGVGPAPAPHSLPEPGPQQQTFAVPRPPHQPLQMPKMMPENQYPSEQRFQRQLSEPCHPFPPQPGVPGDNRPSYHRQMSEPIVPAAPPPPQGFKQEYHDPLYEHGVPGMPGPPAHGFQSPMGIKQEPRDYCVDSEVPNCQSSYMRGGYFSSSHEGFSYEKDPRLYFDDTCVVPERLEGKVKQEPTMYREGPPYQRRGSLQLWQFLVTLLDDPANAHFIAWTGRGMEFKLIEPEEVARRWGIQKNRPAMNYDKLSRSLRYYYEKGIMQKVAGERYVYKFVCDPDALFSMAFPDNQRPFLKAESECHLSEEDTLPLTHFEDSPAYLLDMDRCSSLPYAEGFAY
Chain of ELF4 (Q99607 whole entry): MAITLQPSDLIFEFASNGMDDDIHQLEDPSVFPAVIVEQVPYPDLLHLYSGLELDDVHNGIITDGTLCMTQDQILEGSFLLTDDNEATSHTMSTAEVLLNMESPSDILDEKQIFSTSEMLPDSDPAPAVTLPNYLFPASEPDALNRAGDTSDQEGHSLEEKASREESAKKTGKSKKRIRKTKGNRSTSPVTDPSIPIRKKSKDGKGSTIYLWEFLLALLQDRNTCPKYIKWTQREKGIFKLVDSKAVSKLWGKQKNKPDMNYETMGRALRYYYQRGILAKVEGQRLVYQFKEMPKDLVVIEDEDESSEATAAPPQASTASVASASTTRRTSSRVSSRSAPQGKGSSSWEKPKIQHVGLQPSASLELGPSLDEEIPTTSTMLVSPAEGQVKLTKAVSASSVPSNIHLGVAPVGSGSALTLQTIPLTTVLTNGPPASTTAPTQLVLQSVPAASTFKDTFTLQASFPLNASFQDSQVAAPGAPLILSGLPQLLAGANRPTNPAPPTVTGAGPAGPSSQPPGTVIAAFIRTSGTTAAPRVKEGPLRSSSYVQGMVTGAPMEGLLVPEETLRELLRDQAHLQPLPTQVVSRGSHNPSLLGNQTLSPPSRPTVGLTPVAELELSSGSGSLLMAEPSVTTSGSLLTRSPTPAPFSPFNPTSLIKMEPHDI
Chain of HSF1 (Q00613 whole entry): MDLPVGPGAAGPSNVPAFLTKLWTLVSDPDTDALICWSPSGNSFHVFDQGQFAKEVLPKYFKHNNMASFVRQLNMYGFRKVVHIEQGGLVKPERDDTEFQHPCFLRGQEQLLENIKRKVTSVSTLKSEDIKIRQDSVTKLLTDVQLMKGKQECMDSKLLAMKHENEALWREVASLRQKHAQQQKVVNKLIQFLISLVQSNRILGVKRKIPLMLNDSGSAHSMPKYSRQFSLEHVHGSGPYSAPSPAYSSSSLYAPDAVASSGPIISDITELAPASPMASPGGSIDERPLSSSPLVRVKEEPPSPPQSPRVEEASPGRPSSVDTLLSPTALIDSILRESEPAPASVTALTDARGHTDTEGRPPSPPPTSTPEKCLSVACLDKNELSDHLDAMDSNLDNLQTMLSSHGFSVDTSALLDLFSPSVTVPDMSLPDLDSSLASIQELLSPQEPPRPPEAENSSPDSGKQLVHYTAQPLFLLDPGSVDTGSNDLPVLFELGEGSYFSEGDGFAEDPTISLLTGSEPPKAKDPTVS
Chain of ETV6 (P41212 whole entry): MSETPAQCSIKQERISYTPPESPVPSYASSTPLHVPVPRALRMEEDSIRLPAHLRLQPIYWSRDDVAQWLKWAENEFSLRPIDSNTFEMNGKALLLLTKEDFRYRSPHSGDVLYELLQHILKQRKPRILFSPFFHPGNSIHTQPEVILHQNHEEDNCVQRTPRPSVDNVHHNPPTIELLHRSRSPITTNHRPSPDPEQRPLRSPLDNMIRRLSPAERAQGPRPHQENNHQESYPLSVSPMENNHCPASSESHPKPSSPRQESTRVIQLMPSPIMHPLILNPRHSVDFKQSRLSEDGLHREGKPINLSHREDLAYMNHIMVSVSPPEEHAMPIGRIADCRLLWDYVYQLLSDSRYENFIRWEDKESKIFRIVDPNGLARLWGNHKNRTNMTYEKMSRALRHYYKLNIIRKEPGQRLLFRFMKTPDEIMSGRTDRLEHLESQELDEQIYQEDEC
Chain of ETV1 (P50549 whole entry): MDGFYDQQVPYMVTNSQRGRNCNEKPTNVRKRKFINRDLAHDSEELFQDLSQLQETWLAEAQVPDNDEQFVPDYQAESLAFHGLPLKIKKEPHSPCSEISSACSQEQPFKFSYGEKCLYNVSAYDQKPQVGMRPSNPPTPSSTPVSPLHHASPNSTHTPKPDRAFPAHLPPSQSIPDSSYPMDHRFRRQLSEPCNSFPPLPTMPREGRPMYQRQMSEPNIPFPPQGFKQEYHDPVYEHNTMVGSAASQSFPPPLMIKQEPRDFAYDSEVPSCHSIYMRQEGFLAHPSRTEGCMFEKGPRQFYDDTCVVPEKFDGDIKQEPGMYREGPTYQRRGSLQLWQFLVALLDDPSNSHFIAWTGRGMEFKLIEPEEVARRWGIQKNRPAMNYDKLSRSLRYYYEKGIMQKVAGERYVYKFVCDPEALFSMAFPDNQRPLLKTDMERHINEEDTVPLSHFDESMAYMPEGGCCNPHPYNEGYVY

In the case of CTAAAG, the binding signal (FEV) is reported as 1.29 fold enrichment (6-mer frequency, TF over GST control), the binding signal (ETV5) is reported as 1.29 fold enrichment (6-mer frequency, TF over GST control) and the binding signal (HSF1) is reported as 1.48 fold enrichment (6-mer frequency, TF over GST control). The binding signal (SPIC) was 1.36 fold enrichment (6-mer frequency, TF over GST control), the binding signal (ELF4) was 1.34 fold enrichment (6-mer frequency, TF over GST control) and the binding signal (ELK4) was 1.44 fold enrichment (6-mer frequency, TF over GST control). The binding signal (ETV2) was 1.29 fold enrichment (6-mer frequency, TF over GST control), the binding signal (ELF3) was 1.44 fold enrichment (6-mer frequency, TF over GST control) and the binding signal (CRX) was 1.85 fold enrichment (6-mer frequency, TF over GST control). For the same sequence, the binding signal (ETV1) was 1.45 fold enrichment (6-mer frequency, TF over GST control), the binding signal (ERF) was 1.44 fold enrichment (6-mer frequency, TF over GST control) and the binding signal (ETV3L) was 1.33 fold enrichment (6-mer frequency, TF over GST control). The binding signal (ETS2) was 1.32 fold enrichment (6-mer frequency, TF over GST control), the binding signal (SPDEF) was 1.26 fold enrichment (6-mer frequency, TF over GST control) and the binding signal (ETV7) was 1.35 fold enrichment (6-mer frequency, TF over GST control). The binding signal (ELF5) was 1.33 fold enrichment (6-mer frequency, TF over GST control), the binding signal (ETV3) was 1.36 fold enrichment (6-mer frequency, TF over GST control) and the binding signal (ETV6) was 1.23 fold enrichment (6-mer frequency, TF over GST control).

From article PMC7862700, “An all-to-all approach to the identification of sequence-specific readers for epigenetic DNA modifications on cytosine”
